Reference: PubChem BioAssay AID463173 (ICCB-Longwood Screening Facility, Harvard Medical School, 2010)
Among all 52,000 compounds or so, about 4,300 (8.3%) were called active. The sample holds actives, similar compounds and a random draw of the others, so the mix is not that of the screen. Values without a mark were called inactive. Cut-off read from the data, not from the text of the source: active = survival mostly below about 52% (no sharp cut-off); inactive = mostly above about 56%.

Each compound was assayed on DeltatarO mutant (assay: growth inhibition of S. aureus wild type versus tarO mutant, primary screen, teichoic acid synthesis inhibitors, RN4220, OD600 (AID 463173)). Conditions: OD600, 18 h, active compounds read low, screened at 18.75 µg/mL (by protocol).
For CCc1ccc(-n2nc(C)c3c(C)cc(=O)n(CC(=O)Nc4ccc(OC)c(OC)c4)c32)cc1, the survival was 84%. CCN(CC)S(=O)(=O)c1nnc(NC(=O)COc2ccccc2F)s1 showed a survival of 103%. For Cc1coc2c(C)c3oc(=O)c(CCC(=O)NCCc4ccccc4F)c(C)c3cc12, the survival was 57%. In the case of O=c1[nH]c2sc3c(c2c(=O)n1-c1ccccc1)CCCC3, the survival is reported as 70%. CCOc1ccc(NC(=O)Cn2ccn3nc(-c4ccc(OC)c(OC)c4)cc3c2=O)cc1 gave a survival of 102%. With CCCSCCCNC(=O)CN1C(=O)COc2ccc(S(=O)(=O)N3CCCCCC3)cc21 the survival was 62% (active). Compound Cn1c(=O)oc2cc(S(=O)(=O)NC(Cc3ccccc3)C(=O)NCc3ccccc3Cl)ccc21 (configuration not stated) has a survival of 110%. CC(C)CCNC(=O)CN1C(=O)c2cccnc2Oc2ccccc21 gave a survival of 85%. Compound COc1ccc(C2C3C(=O)N(c4ccccc4)C(=O)C3ON2c2ccccc2)cc1 (configuration not stated) has a survival of 106%. In the case of COc1ccc(Cl)cc1Nc1cc(C)nc2nc(-c3ccccc3C)nn12, the survival is reported as 70%. For CCOc1cc(/C=C(\C#N)C(=O)Nc2ccc(OC)cc2)ccc1OCc1cc(=O)n2nc(CC)sc2n1, the survival was 55% (active). With CC(C)c1ccc2oc(-c3ccc(NC(=O)c4cc5ccccc5o4)cc3)nc2c1 the survival was 48%. For Nc1cc(=O)[nH]c(=S)n1-c1ccccc1, the survival was 99%. With O=C(NCc1ccc2c(c1)CCN2C(=O)c1ccc(Cl)cc1)c1cccc(F)c1 the survival was 61%. CCOc1cc2sc(N3CCC(C(=O)Nc4ccc(CC)cc4)CC3)nc2cc1Br showed a survival of 86%. For COc1cc(C(=O)NCCOc2ccc(C)c(C)c2)cc(OC)c1OC, the survival was 98%. CCOc1cc(-c2ccc(OC(=O)c3ccc(C)cc3)c(OC)c2)cc(=O)c2c(C)oc(C)c12 was tested, and the survival was 99%. Work on CCc1ccccc1NC(=O)CSc1nccn1C yielded a survival of 89%. In the case of CCc1nnc(NC(=O)CSC2=NC(=O)C(NC(C)=O)C(=O)N2)s1 (configuration not stated), the survival is reported as 99%. For CCOC(=O)c1nc(Nc2ccc(C(C)=O)cc2)c2ccccc2n1, the survival was 49%. For Cc1cccc(NC(=O)c2cc3c([nH]c2=O)CC(c2ccccc2)CC3=O)c1 (configuration not stated), the survival was 20% (active). CCCOC1(C(F)(F)F)NC(=O)N(c2ccc(Cl)cc2)C1=O (configuration not stated) showed a survival of 66%. O=C(CSc1cn(CC(=O)N2CCCCC2)c2ccccc12)NCc1ccccc1 gave a survival of 87%. Cc1ccc(S(=O)(=O)n2nc(-c3ccccc3)nc2NCc2ccccc2Cl)cc1 showed a survival of 85%. For CCc1nnc(NC(=O)c2cc(=O)c3cc(C)c(C)cc3o2)s1, the survival was 36% (active). For COc1ccc(N(Cc2ccccc2)C(=O)c2nc(SC)ncc2Cl)cc1, the survival was 99%. COc1cc(NC(=O)N2CCc3c(sc4c3CCCC4)C2c2ccccc2)cc(OC)c1OC (configuration not stated) was tested, and the survival was 103%. In the case of Cc1ccc(CN2CCCN(CC(=O)Nc3ccc(C)cc3C)S2(=O)=O)cc1, the survival is reported as 89%. Compound Cc1ccccc1Nc1nc(N)c(C(=O)c2ccccc2Cl)s1 has a survival of 92%. Work on C/C(=N\NC(=O)c1cc2ccccc2cc1O)c1ccc(N)cc1 yielded a survival of 70%. Work on COC(=O)c1sccc1S(=O)(=O)N(CC(=O)NCc1ccccc1)c1ccc(C)cc1 yielded a survival of 95%. With CCN1CCN(c2cc(C)c3cc(NC(=O)c4ccccc4F)ccc3n2)CC1 the survival was 43% (active). Cc1c(Cl)cccc1NC(=O)CC(c1cccs1)N1Cc2ccccc2C1=O (configuration not stated) was tested, and the survival was 32% (active). With CCN(C(=O)Cn1nnc2sc3c(c2c1=O)CCC(C(C)(C)C)C3)c1cccc(C)c1 (configuration not stated) the survival was 78%. CC(=O)Nc1ccc(NC(=O)CSc2nc3ccccc3nc2N2CCCCC2)cc1 gave a survival of 57%. For Cc1ccccc1C(=O)Nc1nnc(S(=O)(=O)N2CCCCCC2)s1, the survival was 47% (active). CCOc1ccc(NC(=O)c2c(NC(=O)c3ccccc3F)sc3c2CCC3)cc1 gave a survival of 155%. CCNC(=O)CC1C(=O)N(c2ccccc2)C(=O)N1Cc1ccc(F)cc1 (configuration not stated) gave a survival of 74%. Compound COc1cccc(CNC(=O)CN2C(=O)CCn3nc(-c4cn(C)c5ccccc45)cc32)c1OC has a survival of 76%. Work on COc1ccc(-n2nc(C(=O)NCCc3cccc(C)c3)c3c4ccccc4n(C)c3c2=O)cc1Cl yielded a survival of 89%. Work on CCCCOC(=O)c1ccc(NC(=O)c2cc3c(=O)n4cccc(C)c4nc3s2)cc1 yielded a survival of 66%. Cc1nn(CC(=O)NCc2ccccc2Br)c(=O)c2cc3occc3n12 showed a survival of 132%. Cc1cc(C)c2oc(C(=O)NCCc3ccc(S(N)(=O)=O)cc3)cc(=O)c2c1 was tested, and the survival was 63%. With COc1cccc(N2CCN(C(=O)C3CCC(CNS(=O)(=O)c4ccc(Br)s4)CC3)CC2)c1 (configuration not stated) the survival was 78%. CC(C)OC(=O)c1c(NC(=O)C2c3ccccc3Oc3ccccc32)sc2c1CCCC2 gave a survival of 93%. With CC1OC(Nc2ccc(OC(F)(F)F)cc2)C(O)C(O)C1O (configuration not stated) the survival was 84%. CCc1ccc(NC(=O)CN2C(=O)c3ccccc3Sc3ccc(C(=O)N4CCCC4)cc32)cc1 gave a survival of 86%. COc1ccc(NC(=O)Cn2c(=O)n(CCCC(=O)NCCc3ccc(C)cc3)c(=O)c3ccccc32)cc1Cl was tested, and the survival was 97%. Work on COc1ccc(-n2nc3cc(C)c(NC(=O)Cc4ccc(Cl)cc4)cc3n2)cc1 yielded a survival of 56%. O=C(NCCc1ccccc1)c1ccc2c(c1)nc1n2CCOC1 was tested, and the survival was 109%. In the case of CCC(=O)Nc1ccc(Cl)c(-c2nc3ccccc3[nH]2)c1, the survival is reported as 49% (active). In the case of CCOC(=O)CNC(=O)N1[C@H](c2cccs2)[C@@H](C)C(=O)[C@@H](C)[C@@H]1c1cccs1, the survival is reported as 55% (active). For COc1ccc(/C=C/C(=O)Nc2ccc(Cl)c(Cl)c2)cc1OC, the survival was 18% (active). Compound COc1ccccc1OCCCCn1c(C2CC(=O)N(c3ccccc3Cl)C2)nc2ccccc21 (configuration not stated) has a survival of 61%. CCOC(=O)c1c(NC(=O)CS(=O)(=O)c2ccc(C)cc2)sc2c1CCC(C)C2 (configuration not stated) showed a survival of 102%. For CCCC(=O)Nc1nc2c(s1)CC(C(C)(C)C)CC2 (configuration not stated), the survival was 14% (active). In the case of CCOC(=O)c1nc(Nc2cccc(C)c2)c2ccccc2n1, the survival is reported as 75%.
